Source: PubChem
Akt phos inh – inhibitors of Akt phosphorylation. Neuro2A IGF-stimulated pAkt S473 HTRF, 20 min; stronger effect = lower value. activity change, % for hits at 50 µM. 0.32% of 360,000 active. AID 651550; in the data active = activity change below about -80%; inconclusive = mostly about -51% to -80%; also: % is scaled to controls: 0 for no effect and ±100 for the full control effect
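Neuro2A cells (4,500/well, DMEM with 0.5% FBS) were treated with compound at a single 50 µM final concentration, stimulated with 6 nM IGF for 20 min at 37 °C, and lysed. Phospho-Akt Ser473 was read by HTRF as 665/615 ratio ×10^4.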
GRP78 ERSR act – induces the endoplasmic reticulum stress response in human glioma cells; Potency, µM, inactives show at the highest dose activation, most hits filed as activators; U87-MG GRP78 promoter luciferase reporter, 16 h; 0.02% of 420,000 active; active = well fitted activation curve with a large enough effect; inconclusive = small, poorly fitted or top-dose-only effect; inactive = no such curve, though single readings can be large or run the other way; also: potency is read from the fitted curve at half-maximal effect; series mostly up to about 76 µM; % of control where 0% means no effect; nearly all actives have a fitted effect of over 35% in size
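Stably transfected U87-MG human glioma cells carrying a GRP78-based luminescent sensor were seeded at 1000 cells/well, pin-dosed with compounds and incubated 16 h. Luciferase reagent was then added, and end-point luminescence was read after 10 min at room temperature.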
gsp antagonist – antagonists of gsp mutant (McCune-Albright syndrome) | 0.4% of 340,000 active | Potency, µM (titrated, usually from 76.9 µM), inactives show top-dose activity change, negative = inhibition, usual class: inhibitors | gsp-mutant cells, cAMP HTRF, 30 min | AID 624288; calls by dose curve; cell line not stated here;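 also: intracellular cAMP measured with PDE inhibitor Ro 20-1724 present during compound exposure; potency is read from the fitted curve at half-maximal effect; % is scaled to controls: 0 for no effect and ±100 for the full control effect; nearly all actives have a fitted effect of over 65% in size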
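HTRF cAMP read-out (cAMP-d2 plus anti-cAMP antibody-K in lysis buffer, 30 min RT). Before lysis, cells are exposed to compounds with […] for 30 min at 37C in DPBS containing Ca/Mg, BSA and Tween 20.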
hERG WT inh – KCNH2 (human, wildtype) channel inhibition | Q12809 | U2OS, BacMam KCNH2, thallium flux FluxOr; stronger effect = lower value | activity change, % at 1.84 µM | 0.37% of 340,000 active | AID 720551;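 active = maximum activity change below -70%; inconclusive = maximum activity change between -70% and -50%; inactive = maximum activity change above -50%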; also: % is scaled to controls: 0 for no effect and ±100 for the full control effect
Target sequence (Q12809 whole entry, looked up): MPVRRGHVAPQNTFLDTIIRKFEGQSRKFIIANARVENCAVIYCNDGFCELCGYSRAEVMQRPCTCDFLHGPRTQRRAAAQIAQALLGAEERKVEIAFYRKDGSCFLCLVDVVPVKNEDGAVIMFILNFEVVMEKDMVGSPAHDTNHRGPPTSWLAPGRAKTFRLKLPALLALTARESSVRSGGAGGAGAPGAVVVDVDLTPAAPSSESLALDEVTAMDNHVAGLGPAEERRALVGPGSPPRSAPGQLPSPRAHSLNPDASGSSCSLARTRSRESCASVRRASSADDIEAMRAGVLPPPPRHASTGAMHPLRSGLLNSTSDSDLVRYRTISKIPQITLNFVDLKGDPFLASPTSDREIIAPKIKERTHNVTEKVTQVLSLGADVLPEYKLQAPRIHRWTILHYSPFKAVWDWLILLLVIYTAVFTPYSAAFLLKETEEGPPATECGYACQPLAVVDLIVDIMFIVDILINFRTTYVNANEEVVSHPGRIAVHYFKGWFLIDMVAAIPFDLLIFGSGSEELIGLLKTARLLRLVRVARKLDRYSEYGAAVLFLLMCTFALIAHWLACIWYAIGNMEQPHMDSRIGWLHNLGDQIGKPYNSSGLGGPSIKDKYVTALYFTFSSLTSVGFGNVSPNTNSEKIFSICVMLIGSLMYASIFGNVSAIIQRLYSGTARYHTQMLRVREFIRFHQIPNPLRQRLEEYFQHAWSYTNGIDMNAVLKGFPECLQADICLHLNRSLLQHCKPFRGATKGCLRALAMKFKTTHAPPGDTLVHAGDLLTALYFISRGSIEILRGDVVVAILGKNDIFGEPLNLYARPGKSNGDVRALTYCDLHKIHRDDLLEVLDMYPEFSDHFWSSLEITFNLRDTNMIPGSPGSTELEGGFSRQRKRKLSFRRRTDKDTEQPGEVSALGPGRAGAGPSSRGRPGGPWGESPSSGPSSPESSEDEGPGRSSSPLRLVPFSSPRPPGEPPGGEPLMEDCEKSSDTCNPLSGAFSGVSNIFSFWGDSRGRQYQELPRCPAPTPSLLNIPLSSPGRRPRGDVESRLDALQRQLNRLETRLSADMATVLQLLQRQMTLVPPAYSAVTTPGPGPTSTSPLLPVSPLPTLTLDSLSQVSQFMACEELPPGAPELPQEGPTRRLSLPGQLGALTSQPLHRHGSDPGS
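U2OS cells transduced with wild-type KCNH2 virus are loaded with FluxOr dye for 45 min, and thallium flux is measured in kinetic reads before and after stimulation buffer. Rate constants are normalized to DMSO controls.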
gsp ag – agonists of gsp mutant (McCune-Albright syndrome); gsp mutant cells, cAMP HTRF, 30 min; Potency, µM (doses to about 76.9 µM), for the others: at the highest dose activation (cAMP increase), most hits filed as activators; 0.13% of 340,000 active; AID 624287; active = well fitted activation curve with a large enough effect; inconclusive = small, poorly fitted or top-dose-only effect, or another doubt; inactive = no such curve, though single readings can be large or run the other way; cell line not stated here;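 also: phosphodiesterase inhibitor Ro 20-1724 added with compounds to block cAMP breakdown; potency is read from the fitted curve at half-maximal effect; nearly all actives have a fitted effect of over 60% in size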
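Cells stably selected in G418 were plated at 2000/well, grown 16-24 hr, then given compounds in DMSO with the PDE inhibitor […] (300 uM solution added) for 30 min at 37C; cAMP was read by HTRF.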
KCNH2 3.1 inh – inhibitors of human KCNH2 3.1 potassium channel isoform; 0.95% of 340,000 active; U2OS KCNH2 3.1, thallium flux FluxOr; stronger effect = lower value; activity change, % (tested at about 1.8 µM);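 active = maximum activity change below -70%; inconclusive = maximum activity change from -70% to -50%; inactive = maximum activity change above -50%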;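 also: thallium influx rate constant from kinetic fluorescence after stimulation buffer; % is scaled to controls: 0 for no effect and ±100 for the full control effect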
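Steps: virus added to U2OS suspension (4 h, RT, dark); medium with 10% FBS added, cells plated, 37 C overnight; FluxOr/Red40 loading buffer 45 min RT; stimulation buffer, 2 min kinetic read; rate constant normalized.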
* = called active by the depositor; i = inactive; ? = inconclusive; . = no result given; [ ] = dose if it differs, or a comment. An excerpt weighted towards active compounds, which were near 1.6% of everything screened.

SMILES	Akt phos inh	GRP78 ERSR act	gsp antagonist	hERG WT inh	gsp ag	KCNH2 3.1 inh
COc1cc(CNCc2cccc3ccccc23)cc(OC)c1	i	-4.2%	50.1µM*	4.9	-13.3%	5.8
O=C(Cc1ccc(OCCCc2ccccc2)cc1)NO	.	-4.6%	.	.	.	.
O=C(NCCCn1ccnc1)Nc1ccc(Cl)cc1	i	0.5%	12.9%	1.9	-9.3%	-71.2*
Cc1ccc(-n2nnnc2SC(C)C(N)=O)c(C)c1 (stereo not given)	i	-4.1%	-8.2%	-2.9	12.1%	-75.5*
O=C(NCCCn1ccnc1)/C(=C\c1ccc(Br)cc1)NC(=O)c1ccccc1F	i	-2.4%	2.3%	-129.1*	-53.9%	-110.7*
COc1cccc(OC)c1OCCCCN1CCCC1	i	-6.3%	8.7%	-1.0	24.3%	-16.0
CCOc1ccccc1NC(=O)C(c1ccccc1)N1CCN(CC(=O)N2CCCC2)CC1 (stereo not given)	i	9.7%	-12.2%	-29.8	?	-72.1*
COc1ccc(Br)cc1CN(C)C(=O)CNC(=O)c1ccc2ccccc2c1	i	-5.7%	31.6µM*	4.6	8.9%[15.4 µM]	-5.1
Cc1ncnc2nc[nH]c12	.	-7.1%	.	.	.	.
Cc1ccccc1Cc1c(C)nc2c(C(=O)N3CCN(Cc4ccc5c(c4)OCO5)CC3)cnn2c1C	i	-0.5%	-9.0%	-1.6	12.7%	-0.4
CC(C)CCC(CCN1CCOCC1)c1ccc2c(c1)OCO2 (stereo not given)	i	-1.2%	-9.2%	-115.5*	-11.8%	-111.1*
CSCCC(NC(=O)[C@H](Cc1c[nH]c2ccccc12)NC(=O)CNC(=O)[C@H](CCSC)NC(=O)[C@H](Cc1ccc(OS(=O)(=O)O)cc1)NC(=O)[C@@H](N)CC(=O)O)C(=O)N[C@@H](CC(=O)O)C(=O)N[C@@H](Cc1ccccc1)C(N)=O (stereo not given in full)	.	-1.8%	.	.	.	.
COc1ccc(C2=NC(c3ccc(Cl)cc3)C(c3ccc(Cl)cc3)N2C(=O)N2CCNC(=O)C2)c(OC(C)C)c1 (stereo not given)	.	3.0%	.	.	.	.
CN1C[C@H]2c3ccccc3Oc3ccc(Cl)cc3[C@@H]2C1	.	-3.7%	.	.	.	.
CC1=CSC2=NS(=O)(=O)CCN12	i	-5.0%	14.7%	-16.7	-26.4%	-1.2
COc1cc(NS(=O)(=O)c2ccc3c(c2)oc(=O)n3C)cc(OC)c1OC	i	-4.1%	3.9%	-7.4	-0.1%	0.4
Cc1ccccc1C(=O)Nc1nnc(-c2ccc(C(C)(C)C)cc2)s1	i	1.5%	32.1%	-3.7	23.8%	-8.4
Cc1nc2cc(NC(=O)[C@@H]3C[C@@H](Sc4ccccn4)CN3Cc3ccc4c(c3)OCCO4)ccc2s1	.	-0.6%	.	.	.	.
N#C/C(=C(/O)CCl)c1nc2ccccc2[nH]1	i	25.1µM*	-10.3%	0.2	-0.3%[15.4 µM]	17.0
Cc1cc(NC(=O)c2cc(Cl)ccc2Cl)no1	i	-2.0%	-2.9%	-1.2	-37.5%	7.3
CC(C)C[C@H]1CN=C(Nc2ccccc2)N1CCCC1CCCC1	i	-4.8%	7.9%	-91.5*	.	11.0
CCNc1nc(Oc2ccc(C(=O)OCC)cc2)nc(SC)n1	-121.1%*	-3.0%	-12.0%	-0.3	-24.1%	-9.6
CCc1cc(=O)[nH]c(SCc2cccc3ccccc23)n1	i	-3.8%	-11.6%	1.5	-25.1%	-109.7*
O=C(Nc1ccnn1C1CCN(C/C=C/c2ccccc2)CC1)C1CCCC1	i	-3.0%	-0.8%	2.7	32.6%	-79.7*
C=CCn1c(C)c(C(C)=O)c(N2CCCC2)nc1=S	i	-8.7%	-5.7%	0.7	19.4%	0.3
SMILES	Akt phos inh	GRP78 ERSR act	gsp antagonist	hERG WT inh	gsp ag	KCNH2 3.1 inh
O=C1/C(=C/c2ccccc2)SC(=S)N1CC(=O)N1CCCCC1c1cccnc1 (stereo not given)	i	-12.2%	39.8µM*	-3.5	30.4%	-21.2
COc1ccc(CN2C(=O)C(C)N(C(=O)c3c(F)cccc3F)c3ccccc32)cc1 (stereo not given)	i	9.2%	?	-2.9	-3.3%	11.1
COc1ccc(C(=O)N2CCN(CCNC(=O)C(=O)Nc3ccc(Br)cc3)CC2)cc1	i	-1.0%	0.2%	20.2	-3.0%	-104.5*
C=C1CCN([C@@H](Cc2ccccc2)C(=O)NCc2ccc(Cl)cc2)S(=O)(=O)c2ccccc21	i	-0.1%	0.0%	-15.2	-2.2%	-70.4*
COc1ccc(C2(c3ccc(OC)cc3)NC(=O)N(CC(=O)Nc3ccc(OC(F)F)cc3)C2=O)cc1	i	-1.7%	-7.7%	-82.6*	8.2%[15.4 µM]	.
O=[N+]([O-])c1cc(C(F)(F)F)ccc1NCCCCNS(=O)(=O)c1ccc(Cl)cc1	i	-6.0%	-34.9%	-8.1	-14.1%[15.4 µM]	-103.3*
CS(=O)(=O)Nc1ccc(C2=NN(C(=O)C3CCCCC3)C(c3cccs3)C2)cc1 (stereo not given)	i	1.6%	25.1µM*	-0.3	10.1%[15.4 µM]	-3.4
CCOC(=O)CNC(=O)CSc1nnc(-c2cccc(C)c2)n1-c1ccc(OC)cc1	i	-16.7%	6.31µM*	-12.6	-5.1%	-3.9
O=C(Nc1ccc(C(O)(C(F)(F)F)C(F)(F)F)cc1)c1ccc(Cl)c([N+](=O)[O-])c1	i	-14.7%	35.5µM*	-4.8	-38.8%	-38.7
COc1ccc(C(=O)N2CCOc3ccc(CN4CCN(c5ccccn5)CC4)cc3C2)o1	.	-1.7%	.	.	.	.
CCOC(=O)c1ccc(C(=O)OCC)nc1	-106.4%*	1.4%	13.9%	2.3	-35.4%	12.3
COc1cc(Cl)c(C)cc1N1C(=O)[C@@H]2C[C@H]1CN2Cc1ccccn1	.	-4.2%	.	.	.	.
CC(C)COc1ccc(C(=O)N2CCN(CCc3ccccn3)CC2)cc1	.	-2.7%	.	.	.	.
Cc1c(C(=O)N2CCCCC2)sc2ncnc(NCCc3ccccn3)c12	.	-4.1%	.	.	.	.
CC(O)(COc1ccccc1)c1ccc2c(c1)CN(Cc1cccc3cccnc13)CCO2 (stereo not given)	.	-2.1%	.	.	.	.
CCC(O)CNC(=O)c1cnn(-c2ncc3c(n2)-c2ccc(OC)cc2CC3)c1C1CC1 (stereo not given)	.	-4.0%	.	.	.	.
CCOc1ccccc1NC(=O)CC1(CC(=O)N2CCOCC2)CCCC1	i	-2.8%	-8.9%	-5.8	-5.5%[15.4 µM]	5.3
Cc1oc(-c2cccc(NC(=O)c3ccccn3)c2)nc1CNC(=O)c1cc(F)c(F)cc1F	.	1.4%	.	.	.	.
Cc1cc(C)nc(/N=C(\N)N(Cc2ccccc2)Cc2ccccc2)n1	i	-4.6%	-11.2%	1.3	18.7%[15.4 µM]	-76.7*
